Experimental findings from PubChem BioAssay (EPA / NIEHS) are described below.

Several values for one entry are separate records, joined by “and”; a condition that tells them apart may be missing. Equal values may be shown once. Results filed as inconclusive are left out. The source holds several records for some structures; these can differ, active in one and inactive in another. Activity calls are given as the source filed them. Rule for the calls: active = hit-call score of the fitted dose curve at least 0.9, where 1 is the maximum; inconclusive = response in the unintended direction; inactive = score below 0.9.

Experiment [1] has as its target human Thyroid Receptor Alpha (TRa), THRA (gene 7067) (UniProt P10827). Description: NVS_NR_hTRa_Antagonist: NovaScreen (NVS) Nuclear Receptor Binding Assay for human Thyroid Receptor Alpha Antagonism (TRa) (AID 2283362).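 Note: activity is loss of signal relative to DMSO baseline.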 The procedure, abridged: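 Extracted protein, cell-free; 1 h incubation after dosing; AlphaLISA chemiluminescence binding readout. DMSO = baseline/neg ctrl; signal loss = activity. Primary: duplicate, 25 uM; secondary: conc. series on actives.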

Experiment [2] deals with Peroxisome proliferator-activated receptor gamma (Homo sapiens) (UniProt P37231). Put plainly: NVS_NR_hPPARg: NovaScreen (NVS) Nuclear Receptor Binding Assay for human Peroxisome Proliferator-activated Receptor gamma (PPARg) (AID 2283370). In short, it runs like this: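 Chemicals were tested first in duplicate at 25 uM, then in concentration series if active. Binding to cell-free PPARg protein was measured by fluorescence polarization after 2 h, with loss of signal scored against DMSO.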
Sequence of Peroxisome proliferator-activated receptor gamma (Homo sapiens) (P37231 whole entry, looked up): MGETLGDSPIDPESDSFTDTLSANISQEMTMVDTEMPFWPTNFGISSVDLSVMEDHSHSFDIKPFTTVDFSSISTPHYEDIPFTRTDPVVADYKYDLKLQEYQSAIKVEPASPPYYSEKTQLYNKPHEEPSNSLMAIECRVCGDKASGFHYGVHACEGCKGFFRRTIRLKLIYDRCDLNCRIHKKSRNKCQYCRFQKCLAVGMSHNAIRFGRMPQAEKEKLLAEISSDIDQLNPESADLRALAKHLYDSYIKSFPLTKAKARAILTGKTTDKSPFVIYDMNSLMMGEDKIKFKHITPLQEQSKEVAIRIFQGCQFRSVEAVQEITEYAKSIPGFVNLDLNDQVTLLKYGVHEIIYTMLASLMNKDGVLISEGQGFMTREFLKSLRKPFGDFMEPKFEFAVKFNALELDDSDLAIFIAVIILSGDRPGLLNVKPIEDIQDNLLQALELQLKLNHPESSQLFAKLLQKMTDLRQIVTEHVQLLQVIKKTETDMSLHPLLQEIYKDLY

The target in the next experiment is PGR (gene 5241) (UniProt P06401). Put plainly: NVS_NR_hPR: NovaScreen (NVS) Nuclear Receptor Binding Assay for human Progestron Receptor (PR) (AID 2283360).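 Note: active means loss of bound radioligand signal versus DMSO baseline.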 The procedure, abridged:
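Competitive displacement of a labelled radioligand from T47D-derived receptor protein is measured in a cell-free format. Initial testing uses 25 uM in duplicate, with positive and negative controls on every plate.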

Experiment [3] addresses guinea pig Sigma Receptor, Non-selective Binding, SIGMAR1 (gene 100135589) (UniProt Q60492). Description: NVS_OR_gSIGMA_NonSelective: NovaScreen (NVS) Nuclear Receptor Binding Assay for guinea pig Sigma Receptor, Non-selective Binding (AID 2283367). In short, it runs like this:
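Guinea pig brain membranes, cell-free radioligand binding; read 1 h after dosing by filter-based scintillation counting. Loss of signal vs DMSO baseline taken as displacement. Primary screen single concentration 25 uM in duplicate; actives retested in concentration series.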

Experiment [4] concerns the target Nuclear receptor subfamily 1 group I member 2 (Homo sapiens) (UniProt O75469). Put plainly: NVS_NR_hPXR: NovaScreen (NVS) Nuclear Receptor Binding Assay for human Pregnane X Receptor (PXR) (AID 2283365).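 Note: a drop in FRET signal versus DMSO baseline means the compound binds.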 In short, it runs like this:
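Human PXR protein, cell-free; compound added, incubated 2 h, TR-FRET read. Signal decrease vs DMSO = binding. Screened 25 uM duplicate, actives re-run as dilution series.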

Experiment [5] has as its system guinea pig Dopamine Transporter (DAT), gene 100714898. Description: NVS_TR_gDAT: NovaScreen (NVS) Transporter Assay for guinea pig Dopamine Transporter (DAT) (AID 2283369).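 Note: active compounds lower bound radioligand signal relative to DMSO.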 In short, it runs like this:
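Scintillation counts of filter-retained radioligand report binding to guinea pig striatal membranes after 2 h. Activity scored as signal loss relative to DMSO, first at 25 uM in duplicate, then in concentration series to 50 uM.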

Experiment [6] addresses rat Androgen Receptor (AR), Ar (gene 24208) (UniProt P15207). Put plainly: NVS_NR_rAR: NovaScreen (NVS) Nuclear Receptor Binding Assay for rat Androgen Receptor (AR) (AID 2283366). In short, it runs like this: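 Cell-free radioligand binding on extracts of prostate from testosterone-pretreated rats, read by filter-based scintillation counting 18 h after dosing. Loss of bound signal fitted positively versus DMSO; primary screen in duplicate at 25 uM, actives followed up in concentration series.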

Experiment [7] addresses Retinoic acid receptor alpha (Homo sapiens) (UniProt P10276). Put plainly: NVS_NR_hRARa_Agonist: NovaScreen (NVS) Nuclear Receptor Binding Assay for human Retinoic Acid Alpha Receptor Agonism (RAR) (AID 2283361). The procedure, abridged:
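Cell-free TR-FRET binding read-out with extracted human RARα protein, read 2 h after compound addition. Gain of signal scored against DMSO baseline. Primary screen at a single 25 uM in duplicate; actives then retested in concentration series.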

Experiment [8] has as its target human Peroxisome Proliferator-activated Receptor alpha (PPARa), PPARA (gene 5465) (UniProt Q07869). Put plainly: NVS_NR_hPPARa: NovaScreen (NVS) Nuclear Receptor Binding Assay for human Peroxisome Proliferator-activated Receptor alpha (PPARa) (AID 2283359).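 Note: activity means loss of TR-FRET signal versus DMSO baseline.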 In short, it runs like this: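 Cell-free binding assay with extracted human protein, read by TR-FRET 1 h after chemical dosing. Loss of signal relative to DMSO baseline indicates binding. Primary screen used duplicate single concentration (25 uM); actives followed up in concentration series.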

Experiment [9] has as its target human Adenosine Transporter (Adot), SLC29A1 (gene 2030) (UniProt Q99808). Description: NVS_TR_hAdoT: NovaScreen (NVS) Transporter Assay for human Adenosine Transporter (Adot) (AID 2283368). In short, it runs like this: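 U937-derived membranes, cell-free radioligand binding, filter scintillation 1 h after dosing. 25 uM duplicate screen; hits (e.g. 30% inhibition) run in concentration-response up to 50 uM; loss of signal versus DMSO.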

Sequence of human Adenosine Transporter (Adot), SLC29A1 (gene 2030) (Q99808 whole entry, looked up): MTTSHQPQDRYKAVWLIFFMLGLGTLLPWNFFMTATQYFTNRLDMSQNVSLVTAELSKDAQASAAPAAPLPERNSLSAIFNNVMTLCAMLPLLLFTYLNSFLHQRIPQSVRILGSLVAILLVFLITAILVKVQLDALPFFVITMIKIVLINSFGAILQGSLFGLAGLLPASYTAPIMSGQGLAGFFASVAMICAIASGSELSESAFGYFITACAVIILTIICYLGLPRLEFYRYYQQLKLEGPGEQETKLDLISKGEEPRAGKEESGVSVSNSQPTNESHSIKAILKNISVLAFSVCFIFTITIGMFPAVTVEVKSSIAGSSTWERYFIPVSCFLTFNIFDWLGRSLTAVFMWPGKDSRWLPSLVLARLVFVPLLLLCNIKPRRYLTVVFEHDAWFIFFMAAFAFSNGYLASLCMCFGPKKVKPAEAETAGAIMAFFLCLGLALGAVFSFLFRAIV
Sequence of rat Androgen Receptor (AR), Ar (gene 24208) (P15207 whole entry, looked up): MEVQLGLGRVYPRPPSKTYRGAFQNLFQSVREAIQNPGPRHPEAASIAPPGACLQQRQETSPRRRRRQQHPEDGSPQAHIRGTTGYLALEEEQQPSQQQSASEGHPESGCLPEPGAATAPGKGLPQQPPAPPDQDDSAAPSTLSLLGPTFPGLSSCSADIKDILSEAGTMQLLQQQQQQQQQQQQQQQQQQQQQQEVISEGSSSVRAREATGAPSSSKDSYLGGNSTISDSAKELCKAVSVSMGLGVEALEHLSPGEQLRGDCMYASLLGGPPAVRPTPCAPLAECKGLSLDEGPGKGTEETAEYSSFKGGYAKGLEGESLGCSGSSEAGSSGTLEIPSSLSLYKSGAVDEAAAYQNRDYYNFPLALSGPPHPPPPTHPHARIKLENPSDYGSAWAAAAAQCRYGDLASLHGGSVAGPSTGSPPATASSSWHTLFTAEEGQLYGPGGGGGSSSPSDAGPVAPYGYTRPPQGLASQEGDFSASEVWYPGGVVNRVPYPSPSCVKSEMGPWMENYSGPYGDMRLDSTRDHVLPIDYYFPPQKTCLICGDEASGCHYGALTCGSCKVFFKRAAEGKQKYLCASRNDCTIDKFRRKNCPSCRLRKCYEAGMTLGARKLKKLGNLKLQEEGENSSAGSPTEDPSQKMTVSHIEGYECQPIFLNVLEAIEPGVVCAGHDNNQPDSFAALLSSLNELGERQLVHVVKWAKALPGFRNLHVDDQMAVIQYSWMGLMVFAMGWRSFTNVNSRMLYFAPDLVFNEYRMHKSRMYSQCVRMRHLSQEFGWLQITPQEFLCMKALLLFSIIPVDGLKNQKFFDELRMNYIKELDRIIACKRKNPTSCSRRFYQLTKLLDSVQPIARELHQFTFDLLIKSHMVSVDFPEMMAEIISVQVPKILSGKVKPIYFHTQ
Sequence of guinea pig Sigma Receptor, Non-selective Binding, SIGMAR1 (gene 100135589) (Q60492 whole entry, looked up): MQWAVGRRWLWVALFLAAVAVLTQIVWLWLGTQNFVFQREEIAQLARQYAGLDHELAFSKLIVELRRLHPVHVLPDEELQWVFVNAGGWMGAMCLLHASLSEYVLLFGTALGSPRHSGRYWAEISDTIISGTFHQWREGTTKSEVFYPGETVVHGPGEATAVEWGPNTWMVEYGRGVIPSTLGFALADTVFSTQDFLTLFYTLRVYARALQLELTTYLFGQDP
Sequence of human Peroxisome Proliferator-activated Receptor alpha (PPARa), PPARA (gene 5465) (Q07869 whole entry, looked up): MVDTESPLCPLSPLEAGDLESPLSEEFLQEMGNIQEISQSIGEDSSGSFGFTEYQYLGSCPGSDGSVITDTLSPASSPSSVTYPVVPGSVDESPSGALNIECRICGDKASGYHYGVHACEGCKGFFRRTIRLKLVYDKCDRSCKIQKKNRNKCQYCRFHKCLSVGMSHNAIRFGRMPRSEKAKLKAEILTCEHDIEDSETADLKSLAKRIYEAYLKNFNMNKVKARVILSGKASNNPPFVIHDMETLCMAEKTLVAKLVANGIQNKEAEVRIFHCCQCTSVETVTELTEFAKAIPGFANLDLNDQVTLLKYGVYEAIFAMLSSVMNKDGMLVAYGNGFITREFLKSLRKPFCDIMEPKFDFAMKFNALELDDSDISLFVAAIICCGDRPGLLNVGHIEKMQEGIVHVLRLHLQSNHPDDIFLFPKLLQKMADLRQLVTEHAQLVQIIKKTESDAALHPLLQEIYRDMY
Sequence of Retinoic acid receptor alpha (Homo sapiens) (P10276 whole entry, looked up): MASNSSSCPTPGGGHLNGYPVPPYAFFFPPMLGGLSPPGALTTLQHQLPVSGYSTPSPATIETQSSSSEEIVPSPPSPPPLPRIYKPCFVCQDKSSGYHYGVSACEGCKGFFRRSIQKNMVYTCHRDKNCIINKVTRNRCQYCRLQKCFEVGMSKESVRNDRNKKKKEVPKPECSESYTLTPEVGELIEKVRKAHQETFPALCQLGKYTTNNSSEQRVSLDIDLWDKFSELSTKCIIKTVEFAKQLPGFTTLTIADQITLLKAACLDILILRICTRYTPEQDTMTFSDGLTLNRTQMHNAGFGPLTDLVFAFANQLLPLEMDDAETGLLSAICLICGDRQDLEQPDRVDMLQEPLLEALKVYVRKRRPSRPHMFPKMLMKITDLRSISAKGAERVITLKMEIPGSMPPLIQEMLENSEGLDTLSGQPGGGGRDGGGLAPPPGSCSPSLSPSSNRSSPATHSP
Sequence of human Thyroid Receptor Alpha (TRa), THRA (gene 7067) (P10827 whole entry, looked up): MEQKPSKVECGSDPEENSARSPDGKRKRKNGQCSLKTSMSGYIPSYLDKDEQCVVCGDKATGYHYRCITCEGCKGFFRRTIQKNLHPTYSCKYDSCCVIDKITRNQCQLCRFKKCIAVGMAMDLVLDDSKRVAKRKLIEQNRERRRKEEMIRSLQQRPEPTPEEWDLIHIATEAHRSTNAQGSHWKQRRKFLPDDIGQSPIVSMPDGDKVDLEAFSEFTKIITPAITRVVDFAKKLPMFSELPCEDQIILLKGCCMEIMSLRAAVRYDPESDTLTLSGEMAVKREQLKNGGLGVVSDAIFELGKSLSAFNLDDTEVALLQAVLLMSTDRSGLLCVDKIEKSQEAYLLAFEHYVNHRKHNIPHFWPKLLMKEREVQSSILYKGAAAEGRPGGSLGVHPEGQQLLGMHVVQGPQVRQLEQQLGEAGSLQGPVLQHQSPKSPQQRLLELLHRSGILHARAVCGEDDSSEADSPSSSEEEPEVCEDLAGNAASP
Sequence of PGR (gene 5241) (P06401 whole entry, looked up): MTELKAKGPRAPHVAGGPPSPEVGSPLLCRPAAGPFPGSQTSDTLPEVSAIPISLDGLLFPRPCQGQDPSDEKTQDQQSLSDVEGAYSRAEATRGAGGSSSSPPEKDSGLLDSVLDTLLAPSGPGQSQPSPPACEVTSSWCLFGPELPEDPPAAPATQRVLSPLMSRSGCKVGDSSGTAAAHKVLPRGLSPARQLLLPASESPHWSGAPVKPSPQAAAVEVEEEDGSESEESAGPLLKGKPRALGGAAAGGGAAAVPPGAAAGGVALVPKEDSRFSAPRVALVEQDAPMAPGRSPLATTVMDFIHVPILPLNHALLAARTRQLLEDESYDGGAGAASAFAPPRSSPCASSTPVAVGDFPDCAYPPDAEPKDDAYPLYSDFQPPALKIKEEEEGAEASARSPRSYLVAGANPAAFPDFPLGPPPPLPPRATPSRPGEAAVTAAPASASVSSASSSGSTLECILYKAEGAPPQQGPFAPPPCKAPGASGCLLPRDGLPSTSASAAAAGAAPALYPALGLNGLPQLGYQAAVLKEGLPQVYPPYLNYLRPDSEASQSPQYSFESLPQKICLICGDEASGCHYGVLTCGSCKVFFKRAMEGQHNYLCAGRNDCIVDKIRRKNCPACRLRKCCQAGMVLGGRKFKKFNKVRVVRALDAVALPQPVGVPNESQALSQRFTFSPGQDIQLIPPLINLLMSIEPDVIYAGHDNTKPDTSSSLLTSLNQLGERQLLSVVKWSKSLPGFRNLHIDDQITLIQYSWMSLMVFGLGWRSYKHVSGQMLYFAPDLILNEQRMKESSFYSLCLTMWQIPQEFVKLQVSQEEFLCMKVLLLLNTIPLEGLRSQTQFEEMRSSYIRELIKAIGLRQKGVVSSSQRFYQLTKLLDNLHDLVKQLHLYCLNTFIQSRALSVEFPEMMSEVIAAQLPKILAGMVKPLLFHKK
Sequence of Nuclear receptor subfamily 1 group I member 2 (Homo sapiens) (O75469 whole entry, looked up): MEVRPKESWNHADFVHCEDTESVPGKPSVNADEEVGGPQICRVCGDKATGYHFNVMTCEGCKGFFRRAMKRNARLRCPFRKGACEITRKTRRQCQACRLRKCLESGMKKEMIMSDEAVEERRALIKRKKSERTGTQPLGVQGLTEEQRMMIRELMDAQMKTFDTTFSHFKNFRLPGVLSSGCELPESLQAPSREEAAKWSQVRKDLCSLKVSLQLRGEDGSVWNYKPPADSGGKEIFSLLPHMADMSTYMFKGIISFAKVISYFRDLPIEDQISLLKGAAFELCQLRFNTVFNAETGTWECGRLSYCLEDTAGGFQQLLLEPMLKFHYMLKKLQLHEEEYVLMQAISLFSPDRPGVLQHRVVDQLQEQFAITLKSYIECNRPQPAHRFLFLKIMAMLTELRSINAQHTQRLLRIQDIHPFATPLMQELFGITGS

Consider `CC1(C)C(C=C(Cl)Cl)C1C(=O)OC(C#N)c1ccc(F)c(Oc2ccccc2)c1` (centres undefined), for which the compound was classed as inactive in experiment [1] and in [2].

Consider `COc1nn(CSP(=S)(OC)OC)c(=O)s1`, for which the outcome (in the experiment with PGR (gene 5241); in experiment [1]; in experiment [2]) was inactive. Also, the AC50 in experiment [3] is 10.7 µM (active).

As for `ClC1C(Cl)C(Cl)C(Cl)C(Cl)C1Cl` (centres undefined), the call (with PGR (gene 5241); in experiment [4]) was inactive. Moreover, the half-maximal activity concentration (AC50) in experiment [5] was 9.83 µM (active) and 3.74 µM (active).

In the case of `CC[C@H](C)[C@H]1O[C@]2(C=C[C@@H]1C)C[C@@H]1C[C@@H](C/C=C(\C)[C@@H](O[C@H]3C[C@H](OC)[C@@H](O[C@H]4C[C@H](OC)[C@@H](O)[C@H](C)O4)[C@H](C)O3)[C@@H](C)/C=C/C=C3\CO[C@@H]4[C@H](O)C(C)=C[C@@H](C(=O)O1)[C@]34O)O2` (tested in a mixture with another compound), the result (with PGR (gene 5241); in experiment [3]; in experiment [2]) was inactive. In addition, the AC50 in experiment [1] is 12 µM (active).

Turning to `COC(=O)c1ccccc1CS(=O)(=O)NC(=O)Nc1nc(OC)cc(OC)n1`, the call in experiment [2] was inactive.

With `O=S1OCC2C(CO1)C1(Cl)C(Cl)=C(Cl)C2(Cl)C1(Cl)Cl` (centres undefined), the compound was called inactive (with PGR (gene 5241); in experiment [6]; in experiment [2]). In addition, in [5], the half-maximal activity concentration (AC50) is 17.7 µM (active).

For `CCC(C)Nc1c([N+](=O)[O-])cc(C(C)(C)C)cc1[N+](=O)[O-]` (centres undefined), the result in [2] was inactive.

For the compound `O=C(O)CCCOc1ccc(Cl)cc1Cl`, the outcome (with PGR (gene 5241); in experiment [6]; in [2]) was inactive.

On to `C[C@H]1[C@H](c2ccc(Cl)cc2)SC(=O)N1C(=O)NC1CCCCC1`, for which the outcome with PGR (gene 5241) was inactive.

As for `CNC(=O)CSP(=S)(OC)OC`, the AC50 with PGR (gene 5241) was 6.3 µM (active). Further, the compound was called inactive in [1] and in experiment [2].

For the compound `N#Cc1c(Cl)c(Cl)c(Cl)c(C#N)c1Cl`, the compound was called inactive with PGR (gene 5241). The concentration at half-maximal activity (AC50) in experiment [7] is 36.9 µM (active); in experiment [1], 40.5 µM (active); in [2], 495 nM (active).

For `CCC(C)(C)C(=O)OC1=C(c2ccc(Cl)cc2Cl)C(=O)OC12CCCCC2`, the outcome in experiment [7] was inactive.

For `CCCN(CCC)c1c([N+](=O)[O-])cc(C(F)(F)F)cc1[N+](=O)[O-]`, the compound was called inactive in experiment [6] and in experiment [5].

Take `COP(=O)(OC)OC=C(Cl)Cl`: the compound was classed as inactive (with PGR (gene 5241); in [1]). The AC50 in experiment [2] was 6970 nM (active).

`CCOc1nc(NC)nc(NC(=O)NS(=O)(=O)c2ccccc2C(=O)OC)n1`: the result (in the experiment with PGR (gene 5241); in [1]; in experiment [6]; in experiment [2]) was inactive.

For the compound `O=S(=O)(O)C(F)(F)C(F)(F)C(F)(F)C(F)(F)C(F)(F)C(F)(F)C(F)(F)C(F)(F)F`, the AC50 in experiment [8] was 11.2 µM (active); with PGR (gene 5241), 20.2 µM (active) [middle of 4 runs]; in [1], 12 µM (active); in experiment [4], 39.6 µM (active); in [2] it was 16.9 µM (active) [middle of 6 runs]. For the same compound, the result in [8] was inactive.

With `COP(=S)(OC)Oc1ccc([N+](=O)[O-])cc1`, the AC50 with PGR (gene 5241) is 10.3 µM (active); in experiment [3] it was 4.69 µM (active); in [5] it was 20.1 µM (active). Also, the result in experiment [1] was inactive.

Consider `Oc1ccc(Cl)cc1Cc1ccccc1`, for which the outcome in experiment [8], in experiment [7], in experiment [9], in [5] and in [2] was inactive. Also, the half-maximal activity concentration (AC50) is 16.5 µM (active) [middle of 6 runs] with PGR (gene 5241); 12.3 µM (active) [middle of 6 runs] in experiment [6]; 39.8 µM (active) and 25.2 µM (active) and 36.3 µM (active) in experiment [9]; 12.8 µM (active) [middle of 5 runs] in experiment [5].
